What all share (conditions): mRNA level, 48 h; actives raise or lower the signal
Read-out in assay [1]: Apoptosis regulator Bcl-2 (Homo sapiens) (UniProt P10415)
Nature of the assay: LTEA_HepaRG_BCL2: Life Technologies and Expression Analysis (LTEA) Assay for Bcl-2 gene using HepaRG (AID 2283475). In outline: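 Differentiated human HepaRG cells in serum-free induction medium exposed 48 h, in duplicate, to 8-point half-log series from 100 uM in 0.5% DMSO. BCL2 mRNA by qRT-PCR (TaqMan/Fluidigm), normalized to ACTB, GAPDH, POLR2A; bidirectional fit against DMSO.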

Read-out in assay [2]: Bcl-2 (BID) gene, BID (gene 637)
Nature of the assay: LTEA_HepaRG_BID: Life Technologies and Expression Analysis (LTEA) Assay for Bcl-2 (BID) gene using HepaRG (AID 2283476). The method, boiled down:
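Gene expression by qRT-PCR in HepaRG cells after 48 h exposure, duplicate wells, eight half-log concentrations topping at 100 uM in 0.5% DMSO. Normalized to ACTB, GAPDH, POLR2A; bidirectional fitting relative to DMSO.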

Read-out in the next assay: Caspase-3 (Homo sapiens) (UniProt P42574)
Nature of the assay: LTEA_HepaRG_CASP3: Life Technologies and Expression Analysis (LTEA) Assay for cysteine-aspartic acid protease (CASP3) using HepaRG (AID 2283477). The method, boiled down: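 Differentiated HepaRG cells, plated 48 h, were treated in duplicate in serum-free induction medium for 48 h with eight half-log concentrations up to 100 uM in 0.5% DMSO. CASP3 mRNA measured by qRT-PCR, normalized to ACTB, GAPDH, POLR2A.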

Read-out in assay [3]: Cytochrome P450 (CYP1A2), CYP1A2 (gene 1544)
Description: LTEA_HepaRG_CYP1A2: Life Technologies and Expression Analysis (LTEA) Assay for Cytochrome P450 (CYP1A2) using HepaRG (AID 2283479). In outline: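 Differentiated human HepaRG cells in serum-free induction medium exposed 48 hours in duplicate to 8 half-log concentrations from 100 uM, 0.5% DMSO. CYP1A2 mRNA quantified by qRT-PCR, normalized to ACTB, GAPDH and POLR2A; bidirectional fitting versus DMSO.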

Read-out in assay [4]: cysteine-aspartic acid protease (CASP8), CASP8 (gene 841)
Nature of the assay: LTEA_HepaRG_CASP8: Life Technologies and Expression Analysis (LTEA) Assay for cysteine-aspartic acid protease (CASP8) using HepaRG (AID 2283480). The method, boiled down: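 HepaRG, 48 h exposure, duplicate wells; 8 conc, half-log from 100 uM, 0.5% DMSO. Serum-free induction medium. CASP8 mRNA by TaqMan qRT-PCR, norm. ACTB/GAPDH/POLR2A; gain/loss fitted vs DMSO.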

Read-out in assay [5]: Cytochrome P450 (CYP2B6), CYP2B6 (gene 1555)
Nature of the assay: LTEA_HepaRG_CYP2B6: Life Technologies and Expression Analysis (LTEA) Assay for Cytochrome P450 (CYP2B6) using HepaRG (AID 2283481). The method, boiled down: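 Differentiated human HepaRG cells in serum-free induction medium, dosed in duplicate for 48 h over 8 half-log concentrations topping at 100 uM (0.5% DMSO). CYP2B6 mRNA measured by TaqMan qRT-PCR, normalized to ACTB, GAPDH, POLR2A; bidirectional fit versus DMSO.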

Read-out in assay [6]: Cytochrome P450 2C19 (Homo sapiens) (UniProt P33261)
Nature of the assay: LTEA_HepaRG_CYP2C19: Life Technologies and Expression Analysis (LTEA) Assay for CYP2C19 using HepaRG (AID 2283482). In outline: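 Differentiated HepaRG cells in serum-free induction medium exposed 48 h in duplicate, 8 concentrations from 100 uM by half-log steps in 0.5% DMSO. CYP2C19 mRNA measured by TaqMan qRT-PCR, normalized to ACTB, GAPDH, POLR2A. Bidirectional fit versus DMSO.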

Read-out in the next assay: CYP2C8 (gene 1558)
Nature of the assay: LTEA_HepaRG_CYP2C8: Life Technologies and Expression Analysis (LTEA) Assay for CYP2C8 using HepaRG (AID 2283483). The method, boiled down: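 CYP2C8 mRNA induction or loss, by qRT-PCR normalized to ACTB/GAPDH/POLR2A, is read in HepaRG cells after 48 h treatment. Concentrations run from 100 uM down in half-log dilutions, with 0.5% DMSO as vehicle and baseline.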

Read-out in the next assay: CYP2C9 (gene 1559)
Description: LTEA_HepaRG_CYP2C9: Life Technologies and Expression Analysis (LTEA) Assay for CYP2C9 using HepaRG (AID 2283484). In outline:
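Cells plated 48 h, switched to serum-free induction medium, then treated in duplicate for 48 h at eight concentrations (max 100 uM, 0.5% DMSO). RNA then analysed by qRT-PCR for CYP2C9; curves fitted in both directions relative to DMSO.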

Read-out in the next assay: CYP4A11 (gene 1579)
Description: LTEA_HepaRG_CYP4A11: Life Technologies and Expression Analysis (LTEA) Assay for CYP4A11 using HepaRG (AID 2283486). The method, boiled down:
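Differentiated HepaRG cells, 48 h after plating, exposed in duplicate for 48 h to 8 half-log concentrations up to 100 uM in 0.5% DMSO in serum-free induction medium. CYP4A11 mRNA measured by TaqMan qRT-PCR, normalized to ACTB, GAPDH and POLR2A.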

Read-out in assay [7]: Cytochrome P450 3A4 (Homo sapiens) (UniProt P08684)
Description: LTEA_HepaRG_CYP3A4: Life Technologies and Expression Analysis (LTEA) Assay for CYP3A4 using HepaRG (AID 2283487). In outline: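 Differentiated HepaRG cells, plated 48 h, then dosed 48 h in serum-free induction medium with 0.5% DMSO, 8 half-log concentrations up to 100 uM, duplicate. CYP3A4 mRNA by qRT-PCR, normalized to ACTB/GAPDH/POLR2A; bidirectional fit versus DMSO.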

Read-out in assay [8]: DNA damage-inducible transcript 3 (DDIT3), DDIT3 (gene 1649)
Nature of the assay: LTEA_HepaRG_DDIT3: Life Technologies and Expression Analysis (LTEA) Assay for DNA damage-inducible transcript 3 (DDIT3) using HepaRG (AID 2283488). The method, boiled down:
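HepaRG cells, 48 h after plating, exposed 48 h in serum-free induction medium to 8 half-log concentrations up to 100 uM in 0.5% DMSO, in duplicate. DDIT3 mRNA measured by TaqMan qRT-PCR, normalized to ACTB, GAPDH and POLR2A. Fitted bidirectionally against DMSO.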

Read-out in assay [9]: Pro-epidermal growth factor (Homo sapiens) (UniProt P01133)
Nature of the assay: LTEA_HepaRG_EGF: Life Technologies and Expression Analysis (LTEA) Assay for Epidermal growth factor (EGF) using HepaRG (AID 2283489). In outline:
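HepaRG cells (~100,000/well, 48 h pre-culture) exposed in duplicate for 48 h in serum-free induction medium to 8 half-log concentrations up to 100 uM in 0.5% DMSO. EGF mRNA by qRT-PCR, normalized to ACTB/GAPDH/POLR2A; bidirectional fit versus DMSO.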

Read-out in assay [10]: Early growth response protein 1 (EGR1) transcription factor, EGR1 (gene 1958)
Description: LTEA_HepaRG_EGR1: Life Technologies and Expression Analysis (LTEA) Assay for Early growth response protein 1 (EGR1) transcription factor using HepaRG (AID 2283490). The method, boiled down:
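Read-out is EGR1 mRNA level by qRT-PCR, normalized to three housekeeping genes and analysed for gain or loss of signal against 0.5% DMSO. Source cells: human HepaRG, treated 48 h at up to 100 uM in half-log dilutions.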

Read-out in assay [11]: Ezrin (EZR), EZR (gene 7430)
Description: LTEA_HepaRG_EZR: Life Technologies and Expression Analysis (LTEA) Assay for Ezrin (EZR) using HepaRG (AID 2283491). The method, boiled down: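 EZR transcript levels came from Fluidigm qRT-PCR and were normalized to three housekeeping genes after 48 h chemical exposure of HepaRG cells. Dosing used an 8-point half-log series with a 100 uM top concentration in 0.5% DMSO, tested in duplicate; both directions were fitted versus vehicle.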

Read-out in assay [12]: Cytochrome P450 3A7 (Homo sapiens) (UniProt P24462)
Nature of the assay: LTEA_HepaRG_CYP3A7: Life Technologies and Expression Analysis (LTEA) Assay for CYP3A7 using HepaRG (AID 2283492). In outline: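 Differentiated HepaRG cells in serum-free induction medium exposed 48 h in duplicate to 8-point half-log series from 100 uM top in 0.5% DMSO. CYP3A7 mRNA by qRT-PCR, normalized to ACTB/GAPDH/POLR2A, bidirectional fit versus DMSO.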

Read-out in a further assay: CYP3A5 (gene 1577)
Nature of the assay: LTEA_HepaRG_CYP3A5: Life Technologies and Expression Analysis (LTEA) Assay for CYP3A5 using HepaRG (AID 2283493). The method, boiled down: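 HepaRG cells, plated 48 h then in serum-free induction medium, dosed in duplicate for 48 h with eight half-log concentrations up to 100 uM in 0.5% DMSO. Gene mRNA by Fluidigm TaqMan qRT-PCR, normalized to ACTB, GAPDH, POLR2A.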

Read-out in assay [13]: Fatty Acid-Binding Protein 1 (FABP1), FABP1 (gene 2168)
Description: LTEA_HepaRG_FABP1: Life Technologies and Expression Analysis (LTEA) Assay for Fatty Acid-Binding Protein 1 (FABP1) using HepaRG (AID 2283494). In outline: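 HepaRG, 48 h post-plating switched to serum-free induction medium, then dosed 48 h (duplicate, 8 pts, ≤100 uM, 0.5% DMSO). RNA → Fluidigm TaqMan qRT-PCR, FABP1 normed to ACTB/GAPDH/POLR2A. Bidirectional curve fit vs DMSO.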

The source made the active and inactive calls. The calls were made as follows: active = hit-call score of the fitted dose curve at least 0.9, where 1 is the maximum; inactive = score below 0.9.

Sequence of Cytochrome P450 3A4 (Homo sapiens) (P08684 whole entry, looked up): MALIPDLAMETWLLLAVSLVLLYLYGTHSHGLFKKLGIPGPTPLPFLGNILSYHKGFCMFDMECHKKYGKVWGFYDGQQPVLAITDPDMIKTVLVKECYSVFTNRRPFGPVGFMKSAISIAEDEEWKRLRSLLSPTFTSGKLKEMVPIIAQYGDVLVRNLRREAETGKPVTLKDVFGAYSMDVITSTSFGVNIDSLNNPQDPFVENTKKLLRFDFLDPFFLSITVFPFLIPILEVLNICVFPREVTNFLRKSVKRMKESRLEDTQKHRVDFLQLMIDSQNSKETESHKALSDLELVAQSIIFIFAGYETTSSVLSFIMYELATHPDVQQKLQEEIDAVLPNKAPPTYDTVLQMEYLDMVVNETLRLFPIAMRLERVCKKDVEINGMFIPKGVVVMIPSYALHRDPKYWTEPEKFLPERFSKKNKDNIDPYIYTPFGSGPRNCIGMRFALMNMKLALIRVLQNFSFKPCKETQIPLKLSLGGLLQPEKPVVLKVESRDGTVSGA
Sequence of Caspase-3 (Homo sapiens) (P42574 whole entry, looked up): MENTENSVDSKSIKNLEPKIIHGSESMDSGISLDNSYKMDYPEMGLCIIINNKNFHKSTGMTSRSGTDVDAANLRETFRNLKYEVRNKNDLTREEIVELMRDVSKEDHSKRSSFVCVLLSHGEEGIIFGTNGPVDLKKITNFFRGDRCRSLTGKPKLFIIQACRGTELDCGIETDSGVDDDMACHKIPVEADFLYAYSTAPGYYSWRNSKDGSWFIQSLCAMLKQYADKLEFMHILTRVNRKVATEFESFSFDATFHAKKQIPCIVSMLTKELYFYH
Sequence of Apoptosis regulator Bcl-2 (Homo sapiens) (P10415 whole entry, looked up): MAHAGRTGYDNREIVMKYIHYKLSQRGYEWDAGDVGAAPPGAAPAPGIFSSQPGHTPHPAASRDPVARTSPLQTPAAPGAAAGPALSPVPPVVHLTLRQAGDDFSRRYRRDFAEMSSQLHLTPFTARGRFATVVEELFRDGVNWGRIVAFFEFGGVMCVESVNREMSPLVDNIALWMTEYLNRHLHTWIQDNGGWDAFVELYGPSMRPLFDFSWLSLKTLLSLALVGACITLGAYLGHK
Sequence of Cytochrome P450 2C19 (Homo sapiens) (P33261 whole entry, looked up): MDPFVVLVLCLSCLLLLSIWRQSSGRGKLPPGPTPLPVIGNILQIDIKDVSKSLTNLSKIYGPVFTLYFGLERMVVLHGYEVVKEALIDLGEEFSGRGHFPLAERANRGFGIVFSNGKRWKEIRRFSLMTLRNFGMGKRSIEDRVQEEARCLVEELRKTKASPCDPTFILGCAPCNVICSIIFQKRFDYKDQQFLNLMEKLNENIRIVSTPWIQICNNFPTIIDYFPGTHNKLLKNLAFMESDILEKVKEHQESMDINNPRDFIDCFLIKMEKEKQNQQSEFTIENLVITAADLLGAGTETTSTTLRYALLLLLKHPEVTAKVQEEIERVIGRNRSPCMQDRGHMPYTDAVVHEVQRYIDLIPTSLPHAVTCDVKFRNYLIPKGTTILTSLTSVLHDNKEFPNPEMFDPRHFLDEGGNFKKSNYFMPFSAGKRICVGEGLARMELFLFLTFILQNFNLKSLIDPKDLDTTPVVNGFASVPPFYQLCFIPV
Sequence of Cytochrome P450 3A7 (Homo sapiens) (P24462 whole entry, looked up): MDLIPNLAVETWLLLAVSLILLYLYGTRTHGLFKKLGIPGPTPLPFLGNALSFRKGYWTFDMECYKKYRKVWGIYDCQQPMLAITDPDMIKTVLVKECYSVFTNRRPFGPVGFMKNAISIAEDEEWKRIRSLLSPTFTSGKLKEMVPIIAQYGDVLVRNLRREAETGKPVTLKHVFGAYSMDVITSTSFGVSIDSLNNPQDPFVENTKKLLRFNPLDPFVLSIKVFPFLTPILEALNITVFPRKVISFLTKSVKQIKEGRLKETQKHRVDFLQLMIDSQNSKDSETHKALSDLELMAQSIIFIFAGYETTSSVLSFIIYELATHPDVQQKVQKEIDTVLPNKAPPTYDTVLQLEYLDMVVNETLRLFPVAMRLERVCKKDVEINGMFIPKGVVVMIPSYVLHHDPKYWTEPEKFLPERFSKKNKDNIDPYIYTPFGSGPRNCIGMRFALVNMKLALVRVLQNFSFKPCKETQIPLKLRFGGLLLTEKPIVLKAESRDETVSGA

Turning to `OC12N=C(c3ccccc3)SC1Cc1cc(Cl)ccc12` (stereo unspecified), the AC50 in assay [1] is 20.3 µM (active); in [3], 1.25 µM (active); in assay [5], 11.6 µM (active); in assay [6], 80.4 µM (active); with CYP2C8 (gene 1558) it was 39.6 µM (active); in the assay with CYP2C9 (gene 1559) it was 37.7 µM (active). Besides, the AC50 with CYP4A11 (gene 1579) was 49 µM (active); in [7] it was 81.3 µM (active); in assay [8], 2.33 µM (active); in assay [12], 59 µM (active); in the assay with CYP3A5 (gene 1577), 8.12 µM (active); in assay [13], 34.4 µM (active). Further, the call (in assay [2]; with Caspase-3 (Homo sapiens); in assay [4]; in assay [9]; in assay [10]; in assay [11]) was inactive.

Turning to `CCCC(=O)OCCC(C)C`, the compound was classed as inactive (in assay [1]; in [2]; in the assay with Caspase-3 (Homo sapiens); in assay [5]; in assay [6]; with CYP2C8 (gene 1558)). Besides, the compound was called inactive (with CYP2C9 (gene 1559); with CYP4A11 (gene 1579); in assay [7]; in assay [8]; in assay [9]; in assay [10]). Moreover, the result (in [11]; in the assay with CYP3A5 (gene 1577); in assay [13]) was inactive. Moreover, the AC50 in assay [3] was 50 µM (active).

Turning to `NC(=O)c1nc(-c2cccc(-c3cc(F)ccc3OCC(F)(F)C(F)(F)F)c2)n[nH]1`, the outcome (in assay [1]; in [2]; in the assay with Caspase-3 (Homo sapiens); in assay [3]; in assay [4]; in assay [5]) was inactive. Also, the outcome (in [6]; with CYP2C8 (gene 1558); in the assay with CYP2C9 (gene 1559); in [9]; in [11]; with CYP3A5 (gene 1577)) was inactive. The AC50 is 12.3 µM (active) with CYP4A11 (gene 1579); 81.1 µM (active) in assay [7]; 78.1 µM (active) in [8]; 84.4 µM (active) in [10]; 50 µM (active) in [13].

For orientation: AC50 means the midpoint of the concentration-response curve, whichever way the signal moves.
